Several values for one entry are separate records, joined by “and”; a condition that tells them apart may be missing. Identical values can stand only once. Like-named read-outs stand apart in the source and are kept apart here.
Tests used:
PAK6 = conditions: n = 1
PAK7 = conditions: n = 1
PCTK1 = tested on: T1, PCTK1; conditions: concentration: 1 μM, replicates: in singlicate; n = 1
T1 construct: gene CDK16

PCTK2 = tested on: T2, PCTK2; conditions: concentration: 1 μM, replicates: in singlicate; n = 1
T2 construct: gene CDK17

PCTK3 = tested on: T3, PCTK3; conditions: n = 1
T3 construct: gene CDK18

PDGFRA = conditions: n = 1
PDGFRB = conditions: n = 1
PDPK1 = conditions: n = 1
PFTAIRE2 = conditions: n = 1
PFTK1 = tested on: T4, PFTK1; conditions: n = 1
T4 construct: gene CDK14

PHKG1 = conditions: concentration: 1 μM, replicates: in singlicate; n = 1
PHKG2 = conditions: n = 1
PIK3C2B = conditions: n = 1
PIK3C2G = conditions: concentration: 1 μM, replicates: in singlicate; n = 1
PIK3CA = conditions: concentration: 1 μM, replicates: in singlicate; n = 1
PIK3CB = conditions: n = 1
PIK3CD = conditions: n = 1
PIK3CG = conditions: n = 1
PIK4CB = tested on: T5, PIK4CB; conditions: n = 1
T5 construct: gene PI4KB

PIKFYVE = conditions: concentration: 1 μM, replicates: in singlicate; n = 1
[1] = concentration: 1 μM, replicates: in singlicate
[2] = concentration: 1 μM,replicates: in singlicate, 1 µM
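Also: KINOMEscan kinase panel screen.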

## COc1cc2ncnc(Nc3ccc4nc(-c5ccccc5)[nH]c4c3)c2cc1OC.Cl [GW282450]
PAK6; [1]
  %Inh: 11%
PAK7; [1]
  %Inh: 12%
PCTK1
  %Inh: 0%
PCTK2
  %Inh: 0%
PCTK3; [1]
  %Inh: 1%
PDGFRA; [1]
  %Inh: 0%
PDGFRB; [1]
  %Inh: 28%
PDPK1; [1]
  %Inh: 0%
PFTAIRE2; [1]
  %Inh: 8%
PFTK1; [1]
  %Inh: 19%
PHKG1
  %Inh: 0%
PHKG2; [1]
  %Inh: 6%
PIK3C2B; [1]
  %Inh: 0%
PIK3C2G
  %Inh: 0%
PIK3CA
  %Inh: 0%
PIK3CB; [1]
  %Inh: 0%
PIK3CD; [1]
  %Inh: 0%
PIK3CG; [1]
  %Inh: 0%
PIK4CB; [1]
  %Inh: 0%
PIKFYVE
  %Inh: 0%

## Cl.c1ccc(-c2n[nH]cc2-c2ccnc(-c3ccc(CN4CCOCC4)cc3)c2)nc1 [GW776245]
PAK6; [1]
  %Inh: 14%
PAK7; [1]
  %Inh: 0%
PCTK1
  %Inh: 0%
PCTK2
  %Inh: 11%
PCTK3; [1]
  %Inh: 6%
PDGFRA; [1]
  %Inh: 0%
PDGFRB; [1]
  %Inh: 0%
PDPK1; [1]
  %Inh: 21%
PFTAIRE2; [1]
  %Inh: 19%
PFTK1; [1]
  %Inh: 0%
PHKG1
  %Inh: 0%
PHKG2; [1]
  %Inh: 14%
PIK3C2B; [1]
  %Inh: 16%
PIK3C2G
  %Inh: 0%
PIK3CA
  %Inh: 0%
PIK3CB; [1]
  %Inh: 0%
PIK3CD; [1]
  %Inh: 0%
PIK3CG; [1]
  %Inh: 33%
PIK4CB; [1]
  %Inh: 0%
PIKFYVE
  %Inh: 0%

## Cc1cccc(-c2nc(C)cc(Nc3ccncc3)n2)n1 [GSK257997]
PAK6; [1]
  %Inh: 0%
PAK7; [1]
  %Inh: 0%
PCTK1
  %Inh: 9%
PCTK2
  %Inh: 0%
PCTK3; [1]
  %Inh: 15%
PDGFRA; [1]
  %Inh: 0%
PDGFRB; [1]
  %Inh: 11%
PDPK1; [1]
  %Inh: 0%
PFTAIRE2; [1]
  %Inh: 14%
PFTK1; [1]
  %Inh: 24%
PHKG1
  %Inh: 0%
PHKG2; [1]
  %Inh: 7%
PIK3C2B; [1]
  %Inh: 0%
PIK3C2G
  %Inh: 0%
PIK3CA
  %Inh: 3%
PIK3CB; [1]
  %Inh: 0%
PIK3CD; [1]
  %Inh: 0%
PIK3CG; [1]
  %Inh: 5%
PIK4CB; [1]
  %Inh: 0%
PIKFYVE
  %Inh: 27%

## Cl.O=C(Nc1cccc(-c2nn3ncccc3c2-c2ccnc(Nc3cccnc3)n2)c1)c1c(F)cccc1F [GSK312879]
PAK6; [1]
  %Inh: 0%
PAK7; [1]
  %Inh: 10%
PCTK1
  %Inh: 1%
PCTK2
  %Inh: 0%
PCTK3; [1]
  %Inh: 0%
PDGFRA; [1]
  %Inh: 0%
PDGFRB; [1]
  %Inh: 77%
PDPK1; [1]
  %Inh: 28%
PFTAIRE2; [1]
  %Inh: 22%
PFTK1; [1]
  %Inh: 9%
PHKG1
  %Inh: 8%
PHKG2; [1]
  %Inh: 18%
PIK3C2B; [1]
  %Inh: 0%
PIK3C2G
  %Inh: 0%
PIK3CA
  %Inh: 0%
PIK3CB; [1]
  %Inh: 0%
PIK3CD; [1]
  %Inh: 0%
PIK3CG; [1]
  %Inh: 0%
PIK4CB; [1]
  %Inh: 11%
PIKFYVE
  %Inh: 52%

## COc1ccccc1CNC(=O)c1cc(C(=O)c2ccccc2C)c[nH]1 [GSK364507]
PAK6; [1]
  %Inh: 0%
PAK7; [1]
  %Inh: 0%
PCTK1
  %Inh: 4%
PCTK2
  %Inh: 0%
PCTK3; [1]
  %Inh: 27%
PDGFRA; [1]
  %Inh: 0%
PDGFRB; [1]
  %Inh: 52%
PDPK1; [1]
  %Inh: 0%
PFTAIRE2; [1]
  %Inh: 0%
PFTK1; [1]
  %Inh: 22%
PHKG1
  %Inh: 1%
PHKG2; [1]
  %Inh: 0%
PIK3C2B; [1]
  %Inh: 0%
PIK3C2G
  %Inh: 0%
PIK3CA
  %Inh: 0%
PIK3CB; [1]
  %Inh: 0%
PIK3CD; [1]
  %Inh: 0%
PIK3CG; [1]
  %Inh: 0%
PIK4CB; [1]
  %Inh: 16%
PIKFYVE
  %Inh: 0%

## COc1cccc(NC(=O)NC2CCN(c3ccnc(Nc4ccc(F)cc4)n3)C2)c1 (stereo not shown) [GSK1379721]
PAK6; [1]
  %Inh: 0%
PAK7; [1]
  %Inh: 10%
PCTK1
  %Inh: 1%
PCTK2
  %Inh: 14%
PCTK3; [1]
  %Inh: 19%
PDGFRA; [1]
  %Inh: 9%
PDGFRB; [1]
  %Inh: 42%
PDPK1; [1]
  %Inh: 0%
PFTAIRE2; [1]
  %Inh: 28%
PFTK1; [1]
  %Inh: 0%
PHKG1
  %Inh: 0%
PHKG2; [1]
  %Inh: 0%
PIK3C2B; [1]
  %Inh: 11%
PIK3C2G
  %Inh: 0%
PIK3CA
  %Inh: 3%
PIK3CB; [1]
  %Inh: 0%
PIK3CD; [1]
  %Inh: 0%
PIK3CG; [1]
  %Inh: 13%
PIK4CB; [1]
  %Inh: 0%
PIKFYVE
  %Inh: 31%

## CSc1nn2c(=O)cc(N3CCOCC3)nc2n1Cc1cccc(C(F)(F)F)c1C [GSK2363608]
PAK6; [2]
  %Inh: 12% and 0%
PAK7; [2]
  %Inh: 1% and 0%
PCTK1
  %Inh: 2%
PCTK2
  %Inh: 0%
PCTK3; [2]
  %Inh: 0% and 5%
PDGFRA; [2]
  %Inh: 15% and 0%
PDGFRB; [2]
  %Inh: 12% and 8%
PDPK1; [2]
  %Inh: 7% and 0%
PFTAIRE2; [2]
  %Inh: 23% and 6%
PFTK1; [2]
  %Inh: 21% and 6%
PHKG1
  %Inh: 0%
PHKG2; [2]
  %Inh: 5% and 0%
PIK3C2B; [2]
  %Inh: 25% and 20%
PIK3C2G
  %Inh: 0%
PIK3CA
  %Inh: 9%
PIK3CB; [2]
  %Inh: 97% and 100%
PIK3CD; 1 µM
  %Inh: 94.4% and 94.3%
PIK3CG; [2]
  %Inh: 17% and 16%
PIK4CB; [2]
  %Inh: 14% and 4%
PIKFYVE
  %Inh: 0%

## Cc1cccc(-c2nc(-c3ccc(S(C)(=O)=O)cc3)sc2-c2ccnc(NCCc3ccccc3)c2)c1
PAK6; [1]
  %Inh: 5%
PAK7; [1]
  %Inh: 5%
PCTK1
  %Inh: 15%
PCTK2
  %Inh: 3%
PCTK3; [1]
  %Inh: 0%
PDGFRA; [1]
  %Inh: 89%
PDGFRB; [1]
  %Inh: 100%
PDPK1; [1]
  %Inh: 17%
PFTAIRE2; [1]
  %Inh: 5%
PFTK1; [1]
  %Inh: 0%
PHKG1
  %Inh: 0%
PHKG2; [1]
  %Inh: 9%
PIK3C2B; [1]
  %Inh: 0%
PIK3C2G
  %Inh: 18%
PIK3CA
  %Inh: 1%
PIK3CB; [1]
  %Inh: 11%
PIK3CD; [1]
  %Inh: 26%
PIK3CG; [1]
  %Inh: 17%
PIK4CB; [1]
  %Inh: 0%
PIKFYVE
  %Inh: 0%

## Cc1c(O)cccc1Nc1ccnc2ccc(C(F)(F)F)cc12.Cl [GW466413]
PAK6; [1]
  %Inh: 0%
PAK7; [1]
  %Inh: 0%
PCTK1
  %Inh: 0%
PCTK2
  %Inh: 0%
PCTK3; [1]
  %Inh: 0%
PDGFRA; [1]
  %Inh: 0%
PDGFRB; [1]
  %Inh: 5%
PDPK1; [1]
  %Inh: 0%
PFTAIRE2; [1]
  %Inh: 0%
PFTK1; [1]
  %Inh: 0%
PHKG1
  %Inh: 3%
PHKG2; [1]
  %Inh: 0%
PIK3C2B; [1]
  %Inh: 18%
PIK3C2G
  %Inh: 48%
PIK3CA
  %Inh: 0%
PIK3CB; [1]
  %Inh: 0%
PIK3CD; [1]
  %Inh: 25%
PIK3CG; [1]
  %Inh: 0%
PIK4CB; [1]
  %Inh: 3%
PIKFYVE
  %Inh: 11%

## Cc1nnc(-c2ccc3occ(-c4ccc(S(C)=O)cc4)c3c2)[nH]1 (stereo not shown)
PAK6; [1]
  %Inh: 13%
PAK7; [1]
  %Inh: 5%
PCTK1
  %Inh: 8%
PCTK2
  %Inh: 0%
PCTK3; [1]
  %Inh: 0%
PDGFRA; [1]
  %Inh: 36%
PDGFRB; [1]
  %Inh: 0%
PDPK1; [1]
  %Inh: 0%
PFTAIRE2; [1]
  %Inh: 24%
PFTK1; [1]
  %Inh: 6%
PHKG1
  %Inh: 15%
PHKG2; [1]
  %Inh: 16%
PIK3C2B; [1]
  %Inh: 3%
PIK3C2G
  %Inh: 17%
PIK3CA
  %Inh: 9%
PIK3CB; [1]
  %Inh: 28%
PIK3CD; [1]
  %Inh: 0%
PIK3CG; [1]
  %Inh: 5%
PIK4CB; [1]
  %Inh: 0%
PIKFYVE
  %Inh: 17%

## COc1cc(Nc2nccc(N3CCC(NC(=O)Nc4cc(C)ccc4C)C3)n2)cc(OC)c1OC (stereo not shown) [GSK1379762]
PAK6; [1]
  %Inh: 0%
PAK7; [1]
  %Inh: 0%
PCTK1
  %Inh: 9%
PCTK2
  %Inh: 24%
PCTK3; [1]
  %Inh: 33%
PDGFRA; [1]
  %Inh: 8%
PDGFRB; [1]
  %Inh: 42%
PDPK1; [1]
  %Inh: 11%
PFTAIRE2; [1]
  %Inh: 24%
PFTK1; [1]
  %Inh: 21%
PHKG1
  %Inh: 3%
PHKG2; [1]
  %Inh: 0%
PIK3C2B; [1]
  %Inh: 0%
PIK3C2G
  %Inh: 0%
PIK3CA
  %Inh: 0%
PIK3CB; [1]
  %Inh: 0%
PIK3CD; [1]
  %Inh: 39%
PIK3CG; [1]
  %Inh: 0%
PIK4CB; [1]
  %Inh: 15%
PIKFYVE
  %Inh: 0%

From article PMC5540273 (PLoS ONE, 2017)
